A selection: hits, their analogues and other compounds. The true share with any hit is near 1.8%.
KLF5 inh: KLF5 expression inhibitors, primary screen, DLD-1 cells, luminescence | inhibition, % at 5 µM | DLD-1 KLF5 promoter-luciferase reporter | 0.23% of 290,000 active | AID 1700, 2009;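 active = inhibition above a per-plate limit of that plate's mean compound inhibition plus 3 SD, cut at about 60% in these data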;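 note: 0% = DMSO wells and 100% = LY294002 at 200 µM; higher means less KLF5 promoter-driven luciferase light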
Ba/F3 V617F tox: reduced viability of JAK2V617F-dependent Ba/F3 cells, primary screen, JAK2V617F inhibitor project, cell-based, Ba/F3 EpoR-JAK2V617F, luminescence; inhibition, % at 5.6 µM; 1.1% of 220,000 active; ATP luminescence; AID 1446, 2008;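 active = inhibition above the campaign mean plus 3 SD over all tested compounds, cut at about 24% in these data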;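 note: cytokine-independent growth of Ba/F3 cells driven by EpoR plus mutant JAK2; 0% = DMSO-treated cells and 100% = JAK inhibitor I control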
IEC-6 cytotox: cytotoxicity in IEC-6 intestinal epithelial cells, primary screen, cytotoxicity control for KLF5 inhibitor project, cell-based, luminescence; IEC-6 cytotoxicity, luminescence viability; inhibition, % at 5 µM; 0.78% of 290,000 active;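 note: 0% = plate median of test compound wells and 100% = cytotoxic reference compound wells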
APP 5UTR inh: inhibitors of APP translation via 5'UTR reporter, primary screen, APP 5'UTR luciferase, SH-SY5Y cells. SH-SY5Y APP 5'UTR-luciferase reporter, luminescence. inhibition, % at 2 µM. 0.82% of 190,000 active. AID 1285, 2008;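 active = inhibition above a set limit, derived from the sample mean plus 3 SD, cut at about 45% in these data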
BaF3 tox: parental Ba/F3 cell viability inhibition, counter-screen for JAK2V617F inhibitor project, murine pro-B, CellTiter-Glo luminescence | CellTiter-Glo ATP luminescence | inhibition, % at 5.6 µM | 1.1% of 220,000 active;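 active = inhibition above a per-campaign cutoff, the mean inhibition of all tested compounds plus 3 SD, cut at about 27% in these data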;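 note: 0% = DMSO wells and 100% = JAK Inhibitor I control wells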
IEC-6 tox confirm: cytotoxic compounds in IEC-6 epithelial cells, confirmation, cytotoxicity control, cell-based, luminescence; shares compounds with IEC-6 cytotox; IEC-6 rat intestinal epithelial viability; 63% of 1,900 active; inhibition, % at 5 µM;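 note: 0% = vehicle and 100% = reference cytotoxic drug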
The depositor's hits bear a star. Cut-off read from the data, not from the text of the source, unless noted: active = inhibition above about 22%; inactive = the rest.

Results for CCn1c(SCC(=O)Nc2cccc(C)c2)nc2ccccc2c1=O ?
KLF5 inh: -34.2; IEC-6 cytotox: 22.1*; IEC-6 tox confirm: 7.2

How did COc1ccc(/C=C2/SC(=S)N(CCCC(=O)Nc3ccccc3C(=O)O)C2=O)cc1 do in these assays?
KLF5 inh: 6.5; IEC-6 cytotox: -0.5

What do the screens show for `O=C(COC(=O)C1CCN(S(=O)(=O)c2ccccc2)CC1)NC(=O)c1ccc(OC(F)F)cc1`?
KLF5 inh: -31.1; Ba/F3 V617F tox: -1.0; IEC-6 cytotox: -3.1; APP 5UTR inh: 18.4; BaF3 tox: 3.9

How did Brc1ccc(CSc2nnc(-c3ccccn3)n2Cc2ccco2)cc1 do in these assays?
KLF5 inh: 5.2; Ba/F3 V617F tox: 1.1; IEC-6 cytotox: 28.4*; APP 5UTR inh: 3.5; BaF3 tox: 10.5; IEC-6 tox confirm: 21.5

How did CCOc1ccc(Cn2cc(F)c(=O)[nH]c2=O)cc1 do in these assays?
KLF5 inh: 6.8; Ba/F3 V617F tox: -1.8; IEC-6 cytotox: 0.2; BaF3 tox: 0.3

What do the screens show for `O=C(Nc1ccc(N2CCOCC2)cc1)Nc1ccc2nc(-c3ccco3)c(-c3ccco3)nc2c1`?
KLF5 inh: -21.1; Ba/F3 V617F tox: 20.6; IEC-6 cytotox: 23.0*; APP 5UTR inh: -12.3; BaF3 tox: 14.1; IEC-6 tox confirm: 36.8*

Results for Cc1cnc(C(=O)Nc2cccc3cccnc23)cn1 ?
KLF5 inh: -0.8; Ba/F3 V617F tox: 89.6*; IEC-6 cytotox: 91.4*; APP 5UTR inh: 73.7*; BaF3 tox: 33.5*; IEC-6 tox confirm: 18.1

What do the screens show for `Cc1cc(C)n(/N=C/c2cccs2)c(=O)c1C#N`?
KLF5 inh: -30.9; Ba/F3 V617F tox: 3.1; IEC-6 cytotox: 70.6*; APP 5UTR inh: -0.5; BaF3 tox: 1.7; IEC-6 tox confirm: 4.7

Results for CCOC(=O)CSc1n[nH]c(NC(C)=O)n1 ?
KLF5 inh: -9.3; Ba/F3 V617F tox: -1.2; IEC-6 cytotox: 0.7; APP 5UTR inh: 10.5; BaF3 tox: -4.1

What do the screens show for `C=CCOc1ccc2nc(NC(=O)OC)[nH]c2c1`?
KLF5 inh: 50.7; Ba/F3 V617F tox: 78.5*; IEC-6 cytotox: 81.5*; BaF3 tox: 78.9*; IEC-6 tox confirm: 52.6*

What do the screens show for `COc1ccc(C(NC(=O)c2c(F)c(F)c(F)c(F)c2F)c2ccccc2)cc1` (stereo unspecified)?
KLF5 inh: -6.8; Ba/F3 V617F tox: -3.5; IEC-6 cytotox: 26.9*; APP 5UTR inh: 6.7; BaF3 tox: 1.3; IEC-6 tox confirm: 10.7

Results for COc1ccc(NC(=O)N2CCCC(c3ccccc3)C2)cc1 (stereo unspecified) ?
KLF5 inh: -24.6; IEC-6 cytotox: 0.9

What do the screens show for `O=C(CSCc1ccc(Br)cc1)N1CCCC1`?
KLF5 inh: -25.5; Ba/F3 V617F tox: 2.8; IEC-6 cytotox: 2.9; APP 5UTR inh: -0.4; BaF3 tox: 7.3

What do the screens show for `Cc1ccc(S(=O)(=O)Nc2ccc3c4c(cccc24)CC3)c(C)c1`?
KLF5 inh: 4.0; Ba/F3 V617F tox: 4.1; IEC-6 cytotox: 26.4*; APP 5UTR inh: 3.7; BaF3 tox: 12.5; IEC-6 tox confirm: 38.5*

Results for Cc1ccc(-c2csc(NC(=O)c3ccc([N+](=O)[O-])o3)n2)cc1 ?
KLF5 inh: -35.0; IEC-6 cytotox: 99.7*; IEC-6 tox confirm: 41.6*

How did CCCC(=O)NC(c1cccs1)c1cc(Cl)c2cccnc2c1O (stereo unspecified) do in these assays?
KLF5 inh: -13.1; Ba/F3 V617F tox: -1.6; IEC-6 cytotox: -0.8; APP 5UTR inh: 43.5; BaF3 tox: -2.2

Results for CC[n+]1c(C=C2C=C(C)OC(C)=C2)sc2ccccc21 ?
KLF5 inh: 30.0; Ba/F3 V617F tox: 99.9*; IEC-6 cytotox: 25.4*; APP 5UTR inh: 8.7; BaF3 tox: 91.1*; IEC-6 tox confirm: 26.7*

How did Cc1cc([N+](=O)[O-])nn1CCCC(=O)Nc1cc(Cl)ccc1Cl do in these assays?
KLF5 inh: -12.9; Ba/F3 V617F tox: -2.7; IEC-6 cytotox: 1.7; APP 5UTR inh: 0.7; BaF3 tox: -1.6

How did CCOC(=O)Nc1ccc2nc(N3CCCCCC3)sc2c1 do in these assays?
KLF5 inh: -24.0; Ba/F3 V617F tox: 78.5*; IEC-6 cytotox: 67.0*; BaF3 tox: 67.0*; IEC-6 tox confirm: 60.0*

Results for CCCC(=O)Nc1nc2ccc(NC(=O)c3ccccc3F)cc2s1 ?
KLF5 inh: 36.2; Ba/F3 V617F tox: 82.0*; IEC-6 cytotox: 75.4*; APP 5UTR inh: 75.8*; BaF3 tox: 80.5*; IEC-6 tox confirm: 55.4*
